Compound activity deposited in PubChem by several laboratories.
Rows were chosen to be rich in hits. Some 2.8% of all compounds tested hit in one or more screens of this group.
NCF1 inh – p47phox/p22phox peptide binding inhibitors, primary screen, biochemical, uHTS, NADPH oxidase regulatory subunit; Neutrophil cytosol factor 1 (Homo sapiens), P14598; fluorescence polarization, 2 h; 220,000 compounds, 0.53% hits; inhibition, % at 24.7 µM; AID 1274, 2008;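 active = inhibition above about 30%, limit read from the data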;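 note: 0% = p47phox with labelled peptide and 100% = labelled peptide alone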
EP2 modulator – EP2 receptor modulators, cAMP readout, primary screen, cell-based, HTRF cAMP, PGE2 stimulation | Prostaglandin E2 receptor EP2 subtype (Homo sapiens), P43116 | EP2-expressing cells, cAMP HTRF FRET, PGE2 co-stimulation | induction, % at 25 µM | 260,000 compounds, 0.83% hits;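 active = compounds whose cAMP rise, as percent of the full-agonist control response, exceeds 60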;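 note: rat C6 glioma line stably carrying human EP2 under a CMV promoter; the protocol text gives 20 µM as final concentration; 100% = response of wells given 1 µM PGE2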
HSV replic up – enhancers of HSV replication in host cells, fold increase, host cell viability; HSV replication augmentation in cells; maximum fold increase; 220,000 compounds, 0.005% hits; AID 1956, 2009; in the data active = maximum fold increase above about 1.5; tested in PC3 cells
PGE2 EP2 inh – human EP2 receptor antagonists, primary screen, TR-FRET cAMP, C6 glioma cells; C6 glioma cells expressing human EP2; cells stimulated with saturating PGE2; 260,000 compounds, 0.52% hits; inhibition, % at 25 µM;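 active = percent inhibition above 40 after rounding to a whole number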;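 note: rat C6 glioma host cells with rolipram phosphodiesterase inhibitor present; the protocol text gives 20 µM as final concentration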
Furin inhibitor – human furin inhibitors, primary screen, biochemical, fluorescence intensity. P09958. purified furin, fluorogenic substrate cleavage. inhibition, % at 20 µM or 30 µM. 220,000 compounds, 0.061% hits. AID 463115, 2010; in the data active = inhibition above about 25%
Target sequence (P09958 108-714 limits assumed): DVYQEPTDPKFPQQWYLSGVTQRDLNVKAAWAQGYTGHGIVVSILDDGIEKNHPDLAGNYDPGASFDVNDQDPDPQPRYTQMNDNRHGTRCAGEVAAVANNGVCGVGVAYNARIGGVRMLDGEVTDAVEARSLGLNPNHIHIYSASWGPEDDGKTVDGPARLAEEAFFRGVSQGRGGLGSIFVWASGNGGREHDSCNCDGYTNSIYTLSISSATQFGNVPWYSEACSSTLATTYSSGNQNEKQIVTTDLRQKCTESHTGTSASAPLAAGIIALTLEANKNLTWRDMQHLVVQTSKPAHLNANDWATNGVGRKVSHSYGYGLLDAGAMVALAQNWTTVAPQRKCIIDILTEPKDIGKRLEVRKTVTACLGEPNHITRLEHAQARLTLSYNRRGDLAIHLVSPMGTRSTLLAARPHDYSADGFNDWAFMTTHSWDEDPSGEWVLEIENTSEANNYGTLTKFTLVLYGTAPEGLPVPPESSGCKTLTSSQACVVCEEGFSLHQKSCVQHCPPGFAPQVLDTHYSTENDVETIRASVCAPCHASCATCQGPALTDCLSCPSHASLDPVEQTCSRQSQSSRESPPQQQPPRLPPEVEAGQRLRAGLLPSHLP
Wee1 degr inh – Wee1 degradation inhibitors, primary screen, cell-based, HeLa, Wee1K328M-luciferase, luminescence; 220,000 compounds, 1.2% hits; reporter increase, % at 5 µM; Wee1-like protein kinase (Homo sapiens), P30291; AID 1321, 2008; HeLa Luc-Wee1K328M stability; 100% = proteasome inhibitor MG132 effect;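 active = activation above the mean of all tested compounds plus 3 SD, set per screening run, cut at about 8.8% in these data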;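 note: cells exposed to compound for 20 h before luminescence read; 0% = DMSO alone and 100% = MG132 at 30 µM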
* hit, by the source's call; ! = a repeat was not active.

Results for COc1ccc(CN2CCC(n3cnc4cccnc43)CC2)cc1 ?
EP2 modulator: -45

What do the screens show for `NS(=O)(=O)c1ccc(NC(=O)COC(=O)c2ccc(Cl)cc2[N+](=O)[O-])cc1`?
NCF1 inh: -5; EP2 modulator: -30; HSV replic up: inactive; PGE2 EP2 inh: 6; Furin inhibitor: -13; Wee1 degr inh: 11*

How did O=C(COc1ccccc1)Nc1cccc2c1CCCC2 do in these assays?
NCF1 inh: -5; EP2 modulator: -18; HSV replic up: inactive; PGE2 EP2 inh: 17; Furin inhibitor: -6; Wee1 degr inh: -2

What do the screens show for `Cc1ccc(NC(=O)NC2(C(=O)NCc3ccccc3)CCCCC2)cc1`?
NCF1 inh: 4; EP2 modulator: 22; HSV replic up: inactive; PGE2 EP2 inh: 20; Furin inhibitor: 5; Wee1 degr inh: 0

What do the screens show for `O=C(Nc1cccc(-c2cn3ccccc3n2)c1)C1CC1`?
NCF1 inh: 67*; EP2 modulator: -29; HSV replic up: inactive; PGE2 EP2 inh: 4; Furin inhibitor: -23; Wee1 degr inh: 3

How did CCC(=O)N(Cc1cc2cc(OC)ccc2[nH]c1=O)c1ccccc1 do in these assays?
EP2 modulator: -26; PGE2 EP2 inh: 5

Results for CCN=C(Nc1ccc2c(c1)OCO2)SC1CC(=O)N(c2ccccc2F)C1=O (centres undefined) ?
NCF1 inh: 42*; EP2 modulator: -44; HSV replic up: inactive; PGE2 EP2 inh: 15; Furin inhibitor: -16; Wee1 degr inh: -1

How did COC(=O)Cn1c(C)nc2ccccc21 do in these assays?
NCF1 inh: -7; EP2 modulator: 26; HSV replic up: inactive; PGE2 EP2 inh: 8; Furin inhibitor: -7; Wee1 degr inh: -1

How did COCCNC(=O)/C(C#N)=C/c1cccs1 do in these assays?
NCF1 inh: -27; EP2 modulator: -10; HSV replic up: inactive; PGE2 EP2 inh: 7; Furin inhibitor: -8; Wee1 degr inh: 5

What do the screens show for `O=C(Cn1sc2ccccc2c1=O)NC12CC3CC(CC(C3)C1)C2`?
NCF1 inh: -4; EP2 modulator: -50; HSV replic up: inactive; PGE2 EP2 inh: 132*; Furin inhibitor: -19; Wee1 degr inh: -1

How did N=C(N)c1ccc(-c2ccc(-c3ccc(C(=N)N)cc3)o2)cc1 do in these assays?
EP2 modulator: -11; PGE2 EP2 inh: 52*

How did Cc1ccc(C)c(S(=O)(=O)N2CCN(Cc3ccc(O)c4ncccc34)CC2)c1 do in these assays?
NCF1 inh: 0; EP2 modulator: -18; HSV replic up: inactive; PGE2 EP2 inh: 1; Furin inhibitor: -19; Wee1 degr inh: 9.3*

Results for COc1cccc(CN2CCN(Cc3nc4c(s3)CCCC4)CC2CCO)c1 (centres undefined) ?
NCF1 inh: -17; EP2 modulator: -20; HSV replic up: inactive; PGE2 EP2 inh: 6; Furin inhibitor: -12; Wee1 degr inh: 10*

What do the screens show for `O=C1NC(=Nc2ccc3c(c2)OCO3)S/C1=C\c1ccc(-c2ccc3c(c2)COC3=O)o1`?
EP2 modulator: 12; PGE2 EP2 inh: 4

Results for CC(=O)CSc1ncnc2c1oc1ccccc12 ?
NCF1 inh: -4; EP2 modulator: 62*; HSV replic up: inactive; PGE2 EP2 inh: 16; Furin inhibitor: -2; Wee1 degr inh: 0

How did COc1cc(-c2ccc(NC(=O)CN3CCCCC3)c(OC)c2)ccc1NC(=O)CN1CCCCC1 do in these assays?
Furin inhibitor: -2; Wee1 degr inh: 8.9*

How did CCc1nnc(NS(=O)(=O)c2ccc(NC(=S)NC(=O)/C=C/c3ccc(C(C)C)cc3)cc2)s1 do in these assays?
NCF1 inh: -53; EP2 modulator: -17; HSV replic up: inactive; PGE2 EP2 inh: 3; Furin inhibitor: -14; Wee1 degr inh: -2

How did CCNc1nc2ccccc2[nH]1 do in these assays?
NCF1 inh: -6; EP2 modulator: 1; HSV replic up: inactive; PGE2 EP2 inh: 12; Furin inhibitor: -23; Wee1 degr inh: 9.8*

Results for CCOC(=O)c1c(-c2ccc(OC)c(OC)c2)csc1NC(=O)CCCl ?
EP2 modulator: 30; PGE2 EP2 inh: 7

How did Cc1ccc(-n2nnnc2C(=Cc2ccc(N(C)C)cc2)c2nnnn2-c2ccc(C)cc2)cc1 do in these assays?
NCF1 inh: -21; EP2 modulator: -10; Furin inhibitor: 12; Wee1 degr inh: -3

How did COC(=O)c1sccc1NC(=O)c1ccc(OC)cc1OC do in these assays?
NCF1 inh: -2; EP2 modulator: 41; HSV replic up: inactive; PGE2 EP2 inh: 4; Furin inhibitor: -1; Wee1 degr inh: 1

How did CCc1cc2c(C)ccc(C)c2nc1SCC(=O)OC do in these assays?
EP2 modulator: 87*; PGE2 EP2 inh: 16

How did COc1ccc(NC(=O)CSc2nc3ncccc3[nH]2)cc1OC do in these assays?
NCF1 inh: -6; EP2 modulator: 29; HSV replic up: inactive; PGE2 EP2 inh: 2; Furin inhibitor: -7; Wee1 degr inh: 11*

Results for O=C1CC(NN2CCCCC2)C(=O)N1c1ccccc1 (centres undefined) ?
NCF1 inh: -8; EP2 modulator: 25; HSV replic up: inactive; PGE2 EP2 inh: 2; Furin inhibitor: -17; Wee1 degr inh: 1

Results for O=c1c2ccccc2nc2c3cccc4cccc(c(=O)n12)c43 ?
EP2 modulator: 2; PGE2 EP2 inh: 7

Results for O=C(Cc1ccccc1)N1CCc2ccccc21 ?
NCF1 inh: 2; EP2 modulator: 27; HSV replic up: inactive; PGE2 EP2 inh: 17; Furin inhibitor: -12; Wee1 degr inh: 4

Results for CC1CCN(c2nnc(N3CCC(C)CC3)c3ccccc23)CC1 ?
NCF1 inh: 3; EP2 modulator: 8; PGE2 EP2 inh: 3; Furin inhibitor: -14; Wee1 degr inh: 0

What do the screens show for `CCOc1ccc2[nH]c(=O)c(CN(CCO)C(=S)Nc3ccc(F)cc3)cc2c1`?
EP2 modulator: -66; PGE2 EP2 inh: 8

What do the screens show for `Cc1noc(NC(=O)c2c(-c3c(Cl)cccc3Cl)noc2C)c1[N+](=O)[O-]`?
NCF1 inh: -10; EP2 modulator: -1; HSV replic up: inactive; PGE2 EP2 inh: 15; Furin inhibitor: -9; Wee1 degr inh: 8.9*

What do the screens show for `COc1ccc(-n2c(CNc3ccc(F)cc3)nnc2SCC(=O)OC2CCCCC2)cc1`?
EP2 modulator: 17; PGE2 EP2 inh: 11

Results for CCOC(=O)N1CCC(NC(=O)c2ccc3nc4ccccc4c(=O)n3c2)CC1 ?
NCF1 inh: 39*; EP2 modulator: -31; Furin inhibitor: -21; Wee1 degr inh: -3

What do the screens show for `CCOC(=O)c1cnc(SC)nc1Nc1cccc2ccccc12`?
NCF1 inh: -9; EP2 modulator: 62*; HSV replic up: inactive; PGE2 EP2 inh: 6; Furin inhibitor: -6; Wee1 degr inh: 1

How did COc1ccc2[nH]cc(CCNC(=O)C3CCCO3)c2c1 (centres undefined) do in these assays?
NCF1 inh: -8; EP2 modulator: -30; HSV replic up: inactive; PGE2 EP2 inh: 3; Furin inhibitor: -19; Wee1 degr inh: 11*

Results for O=C(Cc1ccccc1)Nc1ccccc1C(=O)Nc1ccccc1 ?
NCF1 inh: -4; EP2 modulator: -23; HSV replic up: inactive; PGE2 EP2 inh: 10; Furin inhibitor: 1; Wee1 degr inh: 11*
